High-throughput results as filed in PubChem.
3T3 cytotox: NIH 3T3 cell cytotoxicity; NIH 3T3 viability, CellTiter-Glo ATP luminescence, 48-72 h; Potency, µM (highest dose often 96.7 µM), most hits filed as inhibitors; 94,000 tested, 4.3% active; AID 1345082; also: nearly all actives have a fitted effect of over 55% in size
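Luminescent ATP readout (CellTiter-Glo, 10 min RT) after 48 or 72 hr compound exposure of NIH 3T3 cells seeded at 400 cells/well in 1536-well format; quantitative HTS.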
GPT2 inhibitor: inhibitors of human GPT2 alanine aminotransferase; Recombinant GPT2, coupled pyruvate oxidase/HRP Amplex Red fluorescence; Potency, µM (highest dose often 57.7 µM), actives largely listed as inhibitors; 100,000 tested, 0.25% active; also: nearly all actives have a fitted effect of over 60% in size
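Fluorescence read-out: pyruvate from GPT2 turnover coupled to pyruvate oxidase, HRP and Amplex Red (0.2mM ThPP, 0.2U/mL PO and HRP, 50uM Amplex final). Substrates 250uM a-KG, 2mM L-alanine; enzyme 10ng/uL; 30 min RT.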
Luciferase inh: blocks purified firefly luciferase enzyme activity; P08659; purified P. pyralis luciferase, luminescence, biochemical; Potency, µM (top dose mostly 115 µM), most hits filed as inhibitors; 76,000 tested, 2.5% active; also: nearly all actives have a fitted effect of over 65% in size
Target sequence (P08659 whole entry, looked up): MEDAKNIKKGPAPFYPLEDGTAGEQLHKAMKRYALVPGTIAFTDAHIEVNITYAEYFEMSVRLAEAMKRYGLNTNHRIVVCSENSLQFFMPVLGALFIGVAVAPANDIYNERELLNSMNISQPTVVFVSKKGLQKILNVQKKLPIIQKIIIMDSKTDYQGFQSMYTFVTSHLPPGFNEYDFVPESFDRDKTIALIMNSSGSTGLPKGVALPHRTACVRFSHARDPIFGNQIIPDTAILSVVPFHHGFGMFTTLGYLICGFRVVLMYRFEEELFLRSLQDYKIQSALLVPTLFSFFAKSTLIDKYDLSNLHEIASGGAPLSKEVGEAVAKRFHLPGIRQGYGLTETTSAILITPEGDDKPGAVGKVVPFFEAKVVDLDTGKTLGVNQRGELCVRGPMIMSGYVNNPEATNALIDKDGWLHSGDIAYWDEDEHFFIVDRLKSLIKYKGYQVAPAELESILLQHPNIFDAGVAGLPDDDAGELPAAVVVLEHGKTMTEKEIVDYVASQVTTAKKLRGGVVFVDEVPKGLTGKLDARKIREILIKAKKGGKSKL
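Biochemical qHTS: compound (6-point titration) added to 10uM D-luciferin plus 10uM ATP in Tris acetate pH 7.5 buffer with Mg, Tween-20 and BSA, then purified enzyme at 10nM; light output imaged.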
hNpr1 antagonist: human Npr1 receptor antagonism; P16066; 76,000 tested, 1.6% active; Potency, µM (series often up to 46.3 µM), usual class: inhibitors; HEK293 hNpr1 GloSensor cGMP, ANP-stimulated luminescence; calls by dose curve; also: nearly all actives have a fitted effect of over 60% in size
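Compound pre-incubated 30 min at room temperature on GloSensor-loaded HEK293 cells stably carrying hNpr1 and the pGS-40F cGMP biosensor. Stimulation uses hNppA at 0.1 nM final; luminescence is taken at baseline and 20 min post-agonist.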
HEK293 tox: kills HEK 293 cells; HEK 293 viability, ATP luminescence (CellTiter-Glo), 48-72 h; Potency, µM (doses to about 115 µM), actives largely listed as inhibitors; 94,000 tested, 6.6% active; AID 1345083; also: nearly all actives have a fitted effect of over 60% in size
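Cells seeded first (HEK 293, 250 cells/well), then compound added by pintool. Incubation ran 48 or 72 hr at 37 degree Celsius. CellTiter-Glo was added and luminescence imaged after 10 min at room temperature.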
Of the large screens only hits and unclear results are named; the others gave an inactive call. An excerpt weighted towards active compounds, which were near 10% of everything screened. Unless noted, calls follow the shape of the dose curve; as a rule, active = well fitted curve in the direction sought with a large enough effect; inconclusive = small, poorly fitted or top-dose-only effect, or another doubt; inactive = no such curve, though single readings can be large; an effect the other way counts as inactive or inconclusive.

COc1ccc(C(=O)NC2CCN(c3cc(-c4ccc(Cl)cc4)[nH]n3)C2)c(OC)c1 (centres undefined)	3T3 cytotox 35µM, GPT2 inhibitor inconclusive, HEK293 tox 45µM
CC(NC(=O)COc1ccc(F)cc1F)c1ccccc1-n1cccn1 (centres undefined)	none
COCCC(=O)NC[C@@H]1C=C(C)[C@H](CC(=O)N(C)Cc2cccnc2)C[C@H]1C(C)C	Luciferase inh 56µM
O=C(CN1C(=O)NC2(CCOCC2)C1=O)Nc1ccccc1F	GPT2 inhibitor inconclusive
Cc1nn(-c2ccc(F)cc2)c(Oc2ccccc2F)c1CCC(=O)NCC1CC1	3T3 cytotox inconclusive, HEK293 tox 50µM
CN(C)C(=O)CNC(=O)c1cccc(-c2ccc(C(F)(F)F)cc2)c1	3T3 cytotox inconclusive, HEK293 tox 40µM (no result: Luciferase inh, hNpr1 antagonist)
Cc1ccc(C2NC(=O)N(CC(=O)Nc3ccccc3)C3=C2C(=O)OC3)cc1 (centres undefined)	3T3 cytotox inconclusive, HEK293 tox inconclusive
COc1ccc(C2Cn3cnc(C(=O)N4CCC(C(=O)NCc5ccccn5)CC4)c3CO2)cc1 (centres undefined)	none
Cc1cc(=O)n(CC(=O)Nc2ccccc2C)c(N2CCC(C)CC2)n1	3T3 cytotox inconclusive, HEK293 tox inconclusive
Cc1ccc(C2Cn3nnc(C(=O)N4CCN(C(=O)c5cccc(N(C)C)c5)CC4)c3CO2)cc1 (centres undefined)	Luciferase inh inconclusive, hNpr1 antagonist inconclusive, HEK293 tox 18µM
Cc1ccc(CCNC(=O)C2CCN(c3cc(C(F)(F)F)nc(C)n3)CC2)cc1	HEK293 tox inconclusive
CSCC(=O)N1CCC2(CCN(Cc3cccc(F)c3)CC2)C(CO)C1 (centres undefined)	none
COc1ccc(C(=O)N2CCC3(CC2)NCCc2c3[nH]c3ccccc23)cc1F	3T3 cytotox inconclusive, HEK293 tox 13µM
COc1cccc(-c2cc3c(=O)n(CCNC(=O)C(C)Oc4ccccc4)ccn3n2)c1 (centres undefined)	3T3 cytotox inconclusive, Luciferase inh inconclusive, hNpr1 antagonist inconclusive, HEK293 tox 45µM
Cc1ccc(CN2CC[C@H](c3nnc(-c4ccccc4)o3)C2)cc1	3T3 cytotox inconclusive, Luciferase inh inconclusive, HEK293 tox inconclusive
CC(C)c1ccc(OCc2nnc(C(=O)N3CCC[C@@H]3C)n2-c2cccnc2)cc1	3T3 cytotox 14.1µM, HEK293 tox inconclusive
Cc1ccccc1CN1Cc2nc(-c3c(C)noc3C)ccc2OCC1=O	3T3 cytotox inconclusive, HEK293 tox inconclusive
COc1cccc(-c2ccc(C(=O)N3CCC(N[S+](=O)([O-])c4ccccc4)CC3)cc2)c1	3T3 cytotox inconclusive, HEK293 tox 20µM (no result: Luciferase inh, hNpr1 antagonist)
O=C(NCc1cccc(F)c1)c1nc2c(o1)CCN(CCCc1ccccc1)CC2	3T3 cytotox 89µM, HEK293 tox inconclusive
O=C(c1ccnnc1)N1CC(F)(F)C[C@H]1c1nc(-c2ccncc2)no1	none
C[C@H]1CCCN1C(=O)c1nnc(CNc2ccccc2Cl)n1-c1ccccc1	3T3 cytotox 100µM, HEK293 tox inconclusive
CN(CC1CCOCC1)C(=O)CCCc1ccccc1	Luciferase inh 39.8µM
O=C(CC[C@@H]1CNC(=O)[C@@H]2C[C@H](NCc3ccccn3)CN12)NCc1ccccc1	3T3 cytotox 56µM, HEK293 tox 71µM
O[C@@H]1C[C@@H](c2nc(Cc3ccc(F)cc3Cl)no2)N(Cc2ccc(OC(F)(F)F)cc2)C1	3T3 cytotox inconclusive, HEK293 tox 40µM
CC1=NS(=O)(=O)N(Cc2ccccc2)C=C1C(=O)OCc1nc(-c2cccs2)no1	3T3 cytotox inconclusive, HEK293 tox inconclusive
COCCNc1nccc(C2(c3ccccc3Cl)CCNCC2)n1	HEK293 tox inconclusive
COc1ccc(C(=O)N2C[C@@H](F)[C@@H](OCc3nc4ccccc4o3)C2)cc1	HEK293 tox 100µM
O=C(c1ccncn1)N1CCC(Oc2cnc3c(ccn3-c3cncnc3)c2)CC1	HEK293 tox inconclusive
O=C1Nc2ccccc2CN(Cc2ccc(Cl)cc2)C12CCNC2 (centres undefined)	3T3 cytotox inconclusive, HEK293 tox 50µM (no result: Luciferase inh, hNpr1 antagonist)
COc1cccc(CC(=O)N2CCCCCC2c2nnc(-c3ccccc3)o2)c1 (centres undefined)	HEK293 tox inconclusive (no result: Luciferase inh, hNpr1 antagonist)
CC1Oc2ccc(NS(=O)(=O)c3ccc(F)cc3)cc2CN(Cc2ccc(F)cc2)C1=O (centres undefined)	3T3 cytotox inconclusive, HEK293 tox 45µM
COc1cccc(Nc2cc(-c3cccs3)nc3c(C)noc23)c1	3T3 cytotox 79µM, HEK293 tox 100µM
CC(=O)N1CC[C@H](c2nc3ccc(C(F)(F)F)cc3[nH]2)C1	3T3 cytotox inconclusive
Cc1noc2c(N3CCNC(=O)C3)cc(-c3cccs3)nc12	3T3 cytotox 32µM, HEK293 tox inconclusive
Cc1nc(C)c(CN2CCOC[C@H](Oc3cnccn3)C2)s1	none
COc1cc(OC)cc(C(=O)N2CCC(c3n[nH]c(=O)n3-c3ccc(C)cc3)CC2)c1	3T3 cytotox 25.1µM
O=c1n(-c2ccc([N+](=O)[O-])cc2)nc2n1CCN(Cc1ccc(F)cc1)C2	3T3 cytotox inconclusive, hNpr1 antagonist inconclusive, HEK293 tox 35.5µM
COc1ncccc1C(=O)N1CCC(CCC(=O)N2CCC(Cc3ccccc3)CC2)CC1	3T3 cytotox inconclusive, hNpr1 antagonist inconclusive, HEK293 tox 35.5µM
c1cc(-c2nnc([C@H]3CCN(C4CCCCC4)C3)o2)ccn1	Luciferase inh inconclusive
O=C(NCc1ccc(F)cc1)c1ccc2nc(-c3ccccn3)oc2c1	3T3 cytotox inconclusive, HEK293 tox inconclusive (no result: Luciferase inh, hNpr1 antagonist)
COc1cccc(Nc2ncc3c(n2)C(C)(C(=O)Nc2nc(C)cs2)CC3)c1 (centres undefined)	3T3 cytotox inconclusive, HEK293 tox 50.1µM
CCc1cccc2c(C(CC(=O)NCCc3ccc(OC)c(OC)c3)c3ccccc3OC)c[nH]c12 (centres undefined)	3T3 cytotox inconclusive, HEK293 tox 35µM
Clc1ccccc1C1(c2ccnc(CC3CC3)n2)CCNCC1	3T3 cytotox 79µM, HEK293 tox inconclusive
COc1cccc(-c2ccc(C(=O)N3CCC4(CCCN(C)C4=O)C3)o2)c1 (centres undefined)	3T3 cytotox inconclusive, Luciferase inh inconclusive, HEK293 tox inconclusive
O=c1c2nc(Nc3ccc(C(F)(F)F)cc3)ccc2ncn1Cc1ccccn1	3T3 cytotox inconclusive, HEK293 tox inconclusive
